Assay results as given in article PMC4336329 (PLoS ONE, 2015).
Among all 310,000 compounds or so, about 14,000 (4.5%) showed an effect of 50% or more. Effects have a minus sign here. Shown is part of a subset that was picked to be rich in strong results.

target: human ether-à-go-go-related gene (hERG) potassium channel (human, UniProt Q12809); test: primary screen, population patch clamp on CHO cells stably expressing hERG; higher = less effect of the substance
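Also: peak tail current of the secondary pulse compared with the same well before compound.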

Chain of human ether-à-go-go-related gene (hERG) potassium channel (Q12809 whole entry, looked up): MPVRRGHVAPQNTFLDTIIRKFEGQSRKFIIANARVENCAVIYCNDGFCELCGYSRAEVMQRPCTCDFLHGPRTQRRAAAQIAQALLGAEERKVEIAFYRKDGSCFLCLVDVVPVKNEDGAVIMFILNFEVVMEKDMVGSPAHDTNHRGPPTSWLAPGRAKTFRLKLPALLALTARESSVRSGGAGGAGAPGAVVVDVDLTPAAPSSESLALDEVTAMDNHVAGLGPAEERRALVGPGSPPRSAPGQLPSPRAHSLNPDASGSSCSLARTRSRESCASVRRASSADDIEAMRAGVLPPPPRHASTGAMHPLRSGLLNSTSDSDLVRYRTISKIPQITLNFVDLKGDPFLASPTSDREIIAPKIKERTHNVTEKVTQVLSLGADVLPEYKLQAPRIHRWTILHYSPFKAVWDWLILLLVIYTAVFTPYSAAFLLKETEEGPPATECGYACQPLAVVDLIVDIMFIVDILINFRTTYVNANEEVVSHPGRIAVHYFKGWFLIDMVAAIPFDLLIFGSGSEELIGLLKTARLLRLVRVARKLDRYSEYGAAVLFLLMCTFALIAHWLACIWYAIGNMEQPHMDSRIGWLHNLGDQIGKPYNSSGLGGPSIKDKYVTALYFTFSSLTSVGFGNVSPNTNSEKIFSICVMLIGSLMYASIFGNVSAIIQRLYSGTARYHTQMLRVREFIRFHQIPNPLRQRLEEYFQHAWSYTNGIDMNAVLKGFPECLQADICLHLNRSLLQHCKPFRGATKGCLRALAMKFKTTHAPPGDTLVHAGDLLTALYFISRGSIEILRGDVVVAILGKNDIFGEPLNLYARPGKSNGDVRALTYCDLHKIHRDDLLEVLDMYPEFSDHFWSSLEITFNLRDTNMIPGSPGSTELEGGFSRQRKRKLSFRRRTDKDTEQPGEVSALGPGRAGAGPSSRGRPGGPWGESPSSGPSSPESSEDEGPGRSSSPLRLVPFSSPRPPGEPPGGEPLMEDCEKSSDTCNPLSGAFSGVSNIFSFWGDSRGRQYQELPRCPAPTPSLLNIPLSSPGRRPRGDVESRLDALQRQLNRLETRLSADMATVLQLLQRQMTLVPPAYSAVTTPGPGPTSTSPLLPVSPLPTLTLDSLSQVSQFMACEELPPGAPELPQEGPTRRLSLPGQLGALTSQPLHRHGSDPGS

Compound | hERG current change (%, negative = inhibition) at 10uM [%]
CN(C)c1nnnn1-c1ccc(OC(F)(F)F)cc1 | -9.73
Cn1c(=O)c2c(SCc3cccc(C(F)(F)F)c3)nc(-c3ccco3)nc2n(C)c1=O | -3.88
COc1ccc(CNC(=O)CN(Cc2ccccc2F)C(=O)c2csnn2)cc1 | -32.7
Cc1ccc(C(OCC(O)CNC(CO)C(O)c2ccc([N+](=O)[O-])cc2)c2ccccc2)cc1 (stereo not drawn) | -22.4
O=C(Nc1nccs1)C12CC3CC(C1)CC(C(=O)Nc1nccs1)(C3)C2 | -11.1
COc1ccc(CNC(=O)CN(Cc2ccccc2OC)C(=O)c2csnn2)cc1 | -29
COc1cccc(O)c1CN1CCCC(C(=O)c2cccc(C(F)(F)F)c2)C1 (stereo not drawn) | -57.5
CC(C)(C)c1csc(NC(=O)c2ccccc2O)n1 | -0.0514
CCOC(=O)N1CCC(NC(=O)c2cc(C(=O)NC3CCCC3)ccc2CO)CC1 | 12.9
CCN(Cc1ccccc1)S(=O)(=O)c1cc(C(=O)O)ccc1OC | 14.1
CCCCn1c(N)c(N(CCOC)C(=O)CSc2ccccc2C)c(=O)[nH]c1=O | -26.6
Cl.c1ccc(-c2csc(=Nc3cccnc3)n2CC2CCCO2)cc1 (stereo not drawn) | -31.4
COCCn1c(Cc2ccccc2)nnc1SCC(=O)N(C)C | 14.3
COc1cc(OC)c(OC)cc1CN1CCN(c2ccccc2OC)CC1 | -31.1
COC(=O)CC1C(=O)NCCN1C(=O)c1c(F)cccc1F (stereo not drawn) | 14.5
COc1ccc(CCN2C(=O)CC(NNc3ccc([N+](=O)[O-])cc3)C2=O)cc1OC (stereo not drawn) | -52.8
CCOc1cc(NS(=O)(=O)c2ccc(NC(C)=O)cc2)c(OCC)cc1NC(=O)C(C)C | 10.3
CN(C)S(=O)(=O)c1ccc(Cl)c(NC(=O)CN2CCN(Cc3ccc4c(c3)OCO4)CC2)c1 | -64.6
CCOC(=O)C1(Cc2ccccc2)CCN(Cc2ccon2)CC1 | 0.71
CC(=O)Nc1ccc(S(=O)(=O)Nc2nc3ccccc3nc2Nc2cccc(S(N)(=O)=O)c2)cc1 | 10.3

Compound | hERG current change (%, negative = inhibition) at 10uM [%]
CC(=O)N1C2CCCCC2S[C@H]2CCCCC21 (stereo partly drawn) | 18.9
Cc1ccc(Cl)c(OCC(=O)NCc2ccco2)c1 | 1.03
CCOc1ccccc1C(=O)N1CCC(n2nnc3cc(C)ccc32)CC1 | -47.4
Cl.O=C(CCN1CCCCCC1)Nc1ccc(F)cc1 | -42.8
COc1cc(/C=N\NC(=O)c2ccc(Cn3cc(Br)c([N+](=O)[O-])n3)o2)cc(OC)c1O | -11.9
O=C(NCCCN1CCCCC1)C1(S(=O)(=O)c2ccc(Cl)cc2)CC1 | -32.3
C/C(=N\NC(=O)c1ccc(C)cc1)c1c(C)[nH]n(-c2ccccc2)c1=O | 14.2
COc1ccc(OC)c(-c2cc(C(=O)N/N=C(\C)c3cccnc3)c3ccccc3n2)c1 | -65.5
CCOC(=O)c1cn2nc(Oc3ccccc3)ccc2n1 | -12.8
Fc1ccc(CN2CCN(c3ncccn3)CC2)cc1 | -3.32
CCOc1ccccc1OCC(=O)OCC(=O)c1c(N)n(CC(C)C)c(=O)n(C)c1=O | -67.5
CCOC(=O)c1cc(CC)sc1/N=C/C1C(=O)CCCC1=O | 10.9
CCCCOc1nc2ccccc2nc1NS(=O)(=O)c1ccc(F)cc1 | -5.01
CC(C)Oc1ccc(C(=O)NC2CCN(Cc3ccccc3)CC2)cc1 | -60.8
CC(C)CNC(=S)N1CCC(NC(=O)c2ccco2)CC1 | -65.7
CCC(C)(C)n1nnnc1C(c1ccc2ncccc2c1)N1CCN2CCCC2C1 (stereo not drawn) | -10.8
COCCNC(=O)c1onc(CSc2ccccc2)c1C(=O)O | 7.09
Cc1cccc(C)c1NC(=O)CN(c1ccccn1)S(=O)(=O)c1ccc(F)cc1 | 19.1
C=CCn1c(SCC(=O)Nc2ccc(NC(=O)c3ccco3)c(OC)c2)nnc1-c1ccncc1 | -6.37
CCN(CC(=O)NCc1ccc(Cl)cc1)C(=O)CCOc1ccc(C)cc1 | -82.6

Compound | hERG current change (%, negative = inhibition) at 10uM [%]
CC[n+]1c(/C=C/C=C/N(C(C)=O)c2ccccc2)sc2cc(OC)ccc21.[I-] | -32.8
O=C(C1=C[C@@H](C2CCCCC2)C[C@@H](OCc2ccc(CO)cc2)O1)N1CCN(Cc2ccccc2)CC1 | -25.4
CC(C)CN(CC(C)C)CC(O)COc1ccc([N+](=O)[O-])cc1.Cl (stereo not drawn) | -66.8
COc1ccc2[nH]c(=O)c(CN(CCO)S(=O)(=O)c3ccc(C)cc3)cc2c1 | -9.52
Cc1cccc(CN2CCN(Cc3cccc4nonc34)CC2CCO)n1 (stereo not drawn) | -24.1
O=C1C2ON(c3ccccc3)C(c3cccnc3)C2C(=O)N1Cc1ccccc1 (stereo not drawn) | -50.8
Br.CCOc1ccc(C2=CS/C(=C(\C#N)c3nnc4n3CCCCC4)N2CC)cc1 | -47.3
COC(=O)N/N=C\c1ccc(OC/C=C/c2ccccc2)c(OC)c1 | 6.04
O=C(CCC1CCCN(Cc2ccc(O)c(Cl)c2)C1)NCc1ccccc1F (stereo not drawn) | -43.2
Cn1ncc(C#N)c1/N=C/N(Cc1ccccc1)Cc1ccccc1 | -9.12
O=C(Nc1ccccc1N1CCCCC1)c1cc(S(=O)(=O)N2CCOCC2)ccc1Cl | -4.01
CCCn1c(=O)c(Cc2ccccc2)c(O)c2ccccc21 | 1.06
Cc1n[nH]c(=S)n1/N=C/c1ccc(Br)o1 | 12.5
O=C(COC(=O)c1cc([N+](=O)[O-])ccc1N1CCOCC1)c1ccc(Br)cc1 | -44.6
Brc1ccc(CN2CCN(c3ccccn3)CC2)s1 | -5.6
Cl.c1ccc(CN2CCC3(CCCc4ccccc43)CC2)cc1 | -69.6
CC1(C)OC(=O)N(c2ccccc2)C12C=Cc1cc(Br)ccc1O2 (stereo not drawn) | -14.4
COc1ccc(N2CCN(C(=O)Cc3ncc(C(F)(F)F)cc3Cl)CC2)cc1 | -51.9
CC(C)(C)C(=O)OCc1nc(-c2ccc(Cl)cc2)cs1 | 7.41
c1ccc2c(c1)CCCN2Cc1nnnn1CC1CCCO1 (stereo not drawn) | 7.06
